A488 autofl: compound autofluorescence in A488 spectral region | compound autofluorescence, A488 spectral region, dye equivalency; Compound Type: qHTS ECL - MLSMR | 59,000 compounds, 0.1% hits | max dye equivalency, M
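Read-out: relative fluorescence at 480/540 nm, expressed as Alexa 488 dye-equivalent concentration from a six-point A488 standard included per plate. Conditions: 100 mM Tris, pH 8.0; 15 min incubation, room temperature.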
Rhodamine fluor: compound autofluorescence in rhodamine spectral region. Rhodamine-region fluorescence, 547/598 nm, Tris buffer; hits give high values. max dye-equivalent concentration, M. 59,000 compounds, 0.05% hits; in the data active means max dye-equivalent concentration above about 11 nM; inconclusive means between about 1.1 nM and that limit
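Read-out is relative fluorescence at 547 nm excitation and 598 nm emission, expressed as dye-equivalent concentration using rhodamine standards on every plate. Each compound was profiled across a concentration series after 15 min in 100 mM Tris, pH 8.0.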
Fluorescein autfl: compound autofluorescence in fluorescein spectral region. Compound autofluorescence, 480/540 nm, fluorescein-equivalent; hits give high values. max fluorescein-equivalent concentration, M. 59,000 compounds, 0.91% hits; in the data active means max fluorescein-equivalent concentration above about 10 nM; inconclusive means between about 1.1 nM and that limit
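Read-out is intrinsic compound fluorescence at 480/540 nm (excitation/emission), expressed as dye-equivalent concentration using a fluorescein standard series run on every plate. Compounds sat 15 min at room temperature in 100 mM Tris, pH 8.0.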
Resorufin fluor: resorufin region autofluorescence. 59,000 compounds, 0.04% hits. max dye-equivalent concentration, M. Compound fluorescence, resorufin region 547/598 nm, buffer; hits give high values
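Read-out: intrinsic compound fluorescence at ex 547/em 598 nm after 15 min at RT in pH 8.0 Tris (100 mM). Values expressed as resorufin-equivalent concentration from per-plate standard series.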
A647 autofl: A647 region autofluorescence; AID 592; 59,000 tested, under 10 active; Compound fluorescence, A647 channel (570/671 nm), Tris buffer; max dye-equivalent concentration, M
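Each compound's intrinsic fluorescence at 570 nm excitation and 671 nm emission is measured across its concentration series in 100 mM Tris, pH 8.0, after 15 min at room temperature, and reported relative to an A647 curve.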
TexasRed autofl: Texas Red region autofluorescence; Compound fluorescence, Texas Red channel, 547/618 nm; hits give high values; max dye-equivalent concentration, M; 59,000 compounds, 0.06% hits; AID 587; in the data active means max dye-equivalent concentration above about 10 nM; inconclusive means between about 1.1 nM and that limit
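Spectral interference profiling: each compound concentration's relative fluorescence, read with a 547 nm excitation and 618 nm emission filter pair, was normalized to a per-plate Texas Red standard curve.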
Each line names hits and unclear results; the compound was inactive in the other large screens; ! = not confirmed by another sample. A selection: hits, their analogues and other compounds. The true share with any hit is near 0.96%. Unless noted, how the calls were made is not given here.

COc1ccc(-n2c(=O)c(-c3cccs3)nc3cnc(Oc4ccccc4)nc32)cc1	none
Cn1ccnc1SCC(=O)c1cc2ccccc2o1	none
O=C1N=C(O)CN1/N=C\c1ccc(-c2ccc([N+](=O)[O-])cc2)o1	A488 autofl inconclusive, Fluorescein autfl 4.15e-08M!, TexasRed autofl inconclusive
CCCCCCCCCCCCCCCC(=O)NC[C@@H](COP(=O)([O-])OCC[N+](C)(C)C)OCC	none
O=c1c(-c2ccc(Cl)cc2)nc2cnc(N3CCOCC3)nc2n1-c1ccccc1	TexasRed autofl inconclusive
CCCn1c(=C(C#N)C#N)s/c(=C2\C=Cc3ccccc3N2CC)c1=O	Rhodamine fluor inconclusive, Fluorescein autfl 2.1e-08M, Resorufin fluor inconclusive, TexasRed autofl inconclusive
COc1c2ccoc2cc2oc(=O)ccc12	none
COc1ccc(NC(=O)C2Cc3ccccc3CN2C(=O)c2ccccc2)cn1 (configuration not stated)	A488 autofl inconclusive, Fluorescein autfl 5.9e-08M
O=C1CN(/N=C\c2ccc([N+](=O)[O-])o2)C(=O)N1	A488 autofl inconclusive, Fluorescein autfl 1.61e-07M, TexasRed autofl inconclusive
COc1ccc(-c2ccc(-c3noc(-c4ccccc4OC)n3)c(OC)n2)cc1	A488 autofl inconclusive, Fluorescein autfl 2.76e-08M
CC1CCc2cccc3c2N1c1cc(C#N)c(C#N)cc1O3 (configuration not stated)	A488 autofl inconclusive, Fluorescein autfl 6.28e-08M, TexasRed autofl inconclusive
CCc1cc2c(=O)c(-c3ccc4c(c3)OCCO4)coc2cc1OC(=O)c1ccco1	none
NCCC[C@@](N)(C(=O)O)C(F)F	Fluorescein autfl inconclusive
COCCCNC(=O)C(C#N)c1nc2ccccc2nc1N1CCCC1 (configuration not stated)	A488 autofl inconclusive, Fluorescein autfl 6.6e-08M
CCCCCCOC(=O)C(C#N)c1nc2ccccc2nc1N1CCOCC1 (configuration not stated)	Fluorescein autfl inconclusive
COC(=O)[C@H]1[C@@H]2C[C@H]3c4[nH]c5ccccc5c4CCN3C[C@@H]2CC[C@@H]1O	none
COCCNC(=O)c1cc2c(=O)n3cccc(C)c3nc2n(Cc2ccncc2)c1=N	none
O=C(NC1CCCC1)C(c1ccsc1)N(Cc1ccco1)C(=O)Cc1cccs1 (configuration not stated)	Fluorescein autfl 1.11e-08M
CSc1c(C#N)c(N)c(C#N)c2c1COC(C)(C)C2	Fluorescein autfl inconclusive
CCOC(=O)c1c2c(n3ccccc13)C(=O)c1ccccc1C2=O	Fluorescein autfl inconclusive
N#CCCn1c(=O)c(-c2cccs2)nc2cnc(N3CCOCC3)nc21	Fluorescein autfl 1.3e-08M
CCOC(=O)C(C(=O)OCC)c1cc(Br)c2noc3c2c1C(=O)c1ccccc1-3	A488 autofl 1.25e-08M, Fluorescein autfl 2.56e-07M
N#Cc1cccc(-c2nc3cnc(Nc4ccccc4)nc3n(C[C@H]3CCCO3)c2=O)c1	Fluorescein autfl 1.28e-08M
CCOC(=O)C1=C(CSc2nc3c(cc2C#N)CN(C)CC3)OC(N)=C(C#N)C1c1ccccc1 (configuration not stated)	Fluorescein autfl 3.37e-08M
Cn1c(CN2CCC(C(N)=O)CC2)c(C#N)c2ccccc21	Fluorescein autfl inconclusive, TexasRed autofl inconclusive
CCN1C(=O)c2cccc3c(NC(=O)C4CCCCC4)ccc1c23	Fluorescein autfl inconclusive
CCOC(=O)c1cc2c(=O)n3ccccc3nc2n(Cc2ccc(Cl)cc2)c1=N	A488 autofl 2.56e-08M, Fluorescein autfl 3.41e-07M
Cc1cccc(C)c1NC(=O)CN1CCN(CCCC(c2ccc(F)cc2)c2ccc(F)cc2)CC1	Fluorescein autfl 1.01e-08M
Nc1ncn([C@@H]2O[C@@H](CO)[C@@H](O)[C@H]2O)c(=O)n1	none
C[C@@H]1CCCN(CP(=O)(c2ccccc2)c2ccccc2)C1	Fluorescein autfl inconclusive
O=C(NC1=NCCS1)C1Cc2ccccc2CN1C(=O)c1ccccc1 (configuration not stated)	TexasRed autofl inconclusive
CC(C)C1Cc2c(C#N)c(N)sc(=S)c2CO1 (configuration not stated)	Fluorescein autfl 1.28e-08M
COc1ccc2c(OC)c3ccoc3nc2c1OC	Fluorescein autfl 1.05e-08M!, TexasRed autofl inconclusive
COc1cc(/C=c2\s/c(=C(/C#N)C(=O)N3CCCC3)n(-c3ccccc3)c2=O)ccc1O	Fluorescein autfl inconclusive
N=c1c(C(=O)NCc2ccco2)cc2c(=O)n3ccccc3nc2n1Cc1ccc(Cl)cc1	Fluorescein autfl inconclusive, TexasRed autofl inconclusive
N#CC1=C(N)OC2=C(CCC/C2=C/c2ccoc2)C1c1ccoc1 (configuration not stated)	Fluorescein autfl 1.37e-08M, TexasRed autofl inconclusive
Nc1nc2c(c(=O)[nH]1)N[C@H](CCNc1ccc(C(=O)O)cc1)CN2	none
O=c1c(O)c(-c2cccs2)oc2ccccc12	A488 autofl inconclusive, Fluorescein autfl 3.22e-08M, TexasRed autofl inconclusive
COc1ccc2c(c1)[n+]([O-])c(/C(C)=N/NC(N)=S)c(C)[n+]2[O-]	Fluorescein autfl inconclusive, TexasRed autofl inconclusive
C#C[C@@]1(O)CC[C@H]2[C@H]3CCC4=Cc5oncc5C[C@]4(C)[C@@H]3CC[C@@]21C	none

From PubChem
